The record followed here is PubChem BioAssay AID463173 (ICCB-Longwood Screening Facility, Harvard Medical School, 2010).

The campaign covered roughly 52,000 compounds. About 4,300 (8.3%) were called active. For the sample, actives were picked, then their nearest neighbours and some compounds at random. Unmarked numbers belong to inactive results. Rule as the data show it: active = survival mostly below about 52% (no sharp cut-off); inactive = mostly above about 56%.

The subject of this test is DeltatarO mutant. Briefly: S. aureus survival, RN4220 and DeltatarO strains – OD600, teichoic acid synthesis inhibitors, primary screen (AID 463173). Particulars: S. aureus RN4220 wild type/DeltatarO growth, OD600, 18 h, stronger effect = lower value, screened at 18.75 µg/mL (by protocol).
For the compound `CCCOc1ccc(CNC(=O)C2CCN(C(=O)c3sccc3-n3cccc3)CC2)cc1`, the survival is 79%.

As for `Cc1ccc(C(=O)Oc2c(S(=O)(=O)c3ccccc3)c(C)nn2-c2ccccc2)cc1`, the survival was 90%.

Consider `O=C(Cn1nc(-c2ccc(Cl)cc2)c2ccccc2c1=O)Nc1cccc(Br)c1`, for which the survival was 28% (active).

Regarding `COCCN(C(=O)c1ccco1)c1nnc(-c2ccc(F)cc2)s1`, the survival was 58%.

Consider `CCOC(=O)c1cccc(NC(=O)CSc2nc3cc4ccccc4cc3[nH]2)c1`, for which the survival is 36% (active).

For `Cc1ccccc1S(=O)(=O)Cc1ccc(C(=O)NCCc2ccccc2)o1`, the survival was 76%.

Consider `Cc1cc(F)ccc1S(=O)(=O)Nc1ccc(O)c(Sc2ncn[nH]2)c1`, for which the survival was 111%.

Regarding `CNC(=O)CN(C1CCCCC1)S(=O)(=O)c1ccc(C)cc1`, the survival is 75%.

With `CCCCN1CCc2nc(Nc3ccc(OC)cc3OC)ncc2C1`, the survival was 77%.

Consider `Fc1ccc(C(NCCc2ccccc2)c2nnc(-c3ccccc3Cl)o2)cc1` (configuration not stated), for which the survival is 104%.

Consider `CCOC(=O)c1c(C)[nH]c(C)c1S(=O)(=O)N(C)CC(=O)Nc1ccc(C)cc1C`, for which the survival was 95%.

As for `Cc1c(Cl)cccc1NC(=O)Cn1c(CCC(=O)O)ccc1-c1cccs1`, the survival was 50%.

As for `COc1ccc(OC)c(NC(=O)CSC2=Nc3ccccc3C3=NC(CC(=O)NCc4ccco4)C(=O)N23)c1` (configuration not stated), the survival was 99%.

Take `O=C1CN(C(=O)COc2ccccc2)C(c2ccc(F)cc2)c2cc(Br)ccc2N1` (configuration not stated): the survival is 33% (active).

On to `Cc1ccc(-c2nc3cc(NC(=O)c4cc5ccccc5o4)ccc3o2)cc1Cl`, for which the survival is 139%.

For `CCN1c2ccccc2-c2nc(SCC(=O)Nc3cc(OC)cc(OC)c3)ncc2S1(=O)=O`, the survival is 37% (active).

Regarding `Cc1ccc(Cn2c(C(=O)NCc3ccccc3Cl)cc3sccc32)cc1`, the survival was 86%.

For `CSc1ncc2c(n1)-c1ccccc1N(Cc1ccc(Cl)cc1)S2(=O)=O`, the survival was 98%.

Regarding `CCOC(=O)c1c(NC(=O)CS(=O)(=O)c2ccc(C)cc2)sc2c1CCCCC2`, the survival is 66%.

For `Cc1cc(C(F)(F)F)nn1-c1nc(-c2ccccc2)cc(C(F)(F)F)n1`, the survival is 17% (active).

Turning to `Cc1ccc(-c2c(C)n3c4c(=O)n(C)c(=O)n(C)c4nc3n2CCCO)cc1`, the survival was 81%.

On to `COc1cc(C2CC(=O)N(Cc3ccc(F)cc3)c3ccccc3S2)cc(OC)c1OC` (configuration not stated), for which the survival was 75%.

On to `Cc1ccccc1-c1noc(C(C)NC(=O)c2ccco2)n1` (configuration not stated), for which the survival was 79%.

As for `O=C1CN(C(=O)COc2ccc(Cl)cc2Cl)C(c2ccc(F)cc2)c2cc(F)ccc2N1` (configuration not stated), the survival is 47% (active).

As for `Cc1ccccc1NC(=O)c1sc2nc(-c3ccncc3)ccc2c1N`, the survival was 39%.

Take `CCS(=O)(=O)c1nc(S(=O)(=O)c2ccc(C)cc2)c(NCC(C)C)s1`: the survival was 95%.

For `CCN(c1cccc(C)c1)S(=O)(=O)c1nnc(NC(=O)C2CCCCC2)s1`, the survival was 71%.

Regarding `Cc1nn2c(=O)cc(COC(=O)COc3ccc(F)cc3)nc2s1`, the survival is 94%.

As for `CCOC(=O)c1ccc(NC(=O)c2nc(S(=O)(=O)Cc3ccccc3)ncc2Cl)cc1`, the survival was -2% (active).

With `CCN(CC)c1ccc(NC(=O)Cn2cc3c(n2)CCCC3)c(C)c1`, the survival is 121%.

Regarding `O=C(NC12CC3CC(CC(C3)C1)C2)c1ccco1`, the survival is 72%.

As for `CCn1c(NCc2ccccc2)nc2ccccc21`, the survival is 95%.

Consider `CN(c1ncnc2onc(-c3cccc(Cl)c3)c12)C1CCCCC1`, for which the survival was -17% (active).

`CCOC(=O)Cn1c(=O)oc2cc(S(=O)(=O)NC(C)c3ccccc3)ccc21` (configuration not stated): the survival is 66%.

As for `COc1ccccc1Cn1ccn(Cc2c(F)cccc2Cl)c(=O)c1=O`, the survival is 110%.

Take `O=C(CC1N=C2c3ccccc3N=C(SCc3ccccc3Cl)N2C1=O)NCc1cccs1` (configuration not stated): the survival is 66%.

Take `O=C(Cn1ncc2c3ccccc3n(Cc3ccc(Cl)cc3)c2c1=O)N1CCCCCC1`: the survival is 84%.

As for `COc1ccc(CCNC(=O)c2nc(SCc3ccc(F)cc3)ncc2Cl)cc1OC`, the survival was 46% (active).

For the compound `CC1=C(c2ccc(C)c(C)c2)S(=O)(=O)N=C1N1CCC(C(=O)N2CCC(C(N)=O)CC2)CC1`, the survival is -2% (active).

Take `CCOC(=O)C1=C(CN2CCC(C(=O)OCC)CC2)NC(=O)NC1c1ccc(Cl)cc1` (configuration not stated): the survival is 111%.

Consider `Cc1ccc2oc(=O)c3cnn(CC(=O)N4CCN(c5ccccc5)CC4)c3c2c1`, for which the survival was 123%.

Regarding `C=Cc1ccc(Cn2nc(-c3ccc(C)cc3)ccc2=O)cc1`, the survival is 35% (active).

With `Cc1ccc(NC(=O)c2sc3nc(-c4ccc(F)cc4)cn3c2C)c(C)c1`, the survival is 81%.

As to `COC(=O)c1c(NC(=O)c2nc(SCc3ccc(F)cc3)ncc2Cl)sc2c1CCCC2`, the survival is 47%.

Take `O=C(NC1CC(=O)N(c2ccc(F)cc2)C1)c1ccc(S(=O)(=O)N2CCOCC2)cc1` (configuration not stated): the survival is 93%.

On to `O=C(NCC(c1cccnc1)N1CCc2ccccc21)C(=O)Nc1ccccc1F` (configuration not stated), for which the survival was 101%.

As to `COc1ccc(OCC(=O)Nc2nnc(S(=O)(=O)N3CCCCCC3)s2)cc1`, the survival was 76%.

On to `CCOc1ccc(C2C(C(N)=O)=C(C)Nc3nc(-c4ccc(OC)cc4)nn32)cc1` (configuration not stated), for which the survival was 87%.

With `Cc1ccc(N(C)S(=O)(=O)c2ccc3c(c2)C(C)(C)C(=O)N3C)cc1C`, the survival was 80%.

As for `Cc1ccc(-c2nc(S(=O)(=O)c3ccc(F)cc3)c(N3CCN(c4ccccc4)CC3)o2)cc1`, the survival was 72%.

For `Cc1cc(C)n2nc(-c3ccccc3)cc2n1`, the survival was 97%.

As to `CCOC(=O)c1cnc2c(C(F)(F)F)cccc2c1Cl`, the survival was 82%.

As for `CC(C)c1noc(-c2ccccc2OCC(=O)Nc2cccc([N+](=O)[O-])c2)n1`, the survival was 62%.

With `COCCCNC(=O)CSc1nc2cc3c(cc2c(=O)n1CCCC(=O)NCc1ccc(OC)cc1)OCO3`, the survival was 83%.

As for `O=C(NCc1ccc(F)cc1Cl)c1ccc(CSCc2ccccc2Cl)o1`, the survival is 54%.

On to `COc1ccccc1OCCSc1nc(-c2ccc(C(C)(C)C)cc2)nc2cc(=O)[nH]n12`, for which the survival was 49%.

Regarding `C=C(C)c1cccc(C(C)(C)NC(=O)N2CCCC2)c1`, the survival is 111%.

In the case of `NC(=O)NC(=O)c1nc2nonc2[nH]c1=O`, the survival was 91%.

As to `CCSc1nc2ccc(N)cc2s1`, the survival was 108%.

`COc1ccc2oc(=O)c(C(=O)NCCc3c(C)[nH]c4ccc(C)cc34)cc2c1`: the survival is 40% (active).

In the case of `Cc1cn2c(=O)cc(COC(=O)c3ccc(NC(=O)c4ccc(F)cc4)cc3)nc2s1`, the survival is 96%.

For the compound `CN(C)CCNC(=O)C(=O)NCC(c1cccnc1)N1CCN(c2ccccc2)CC1` (configuration not stated), the survival is 54% (active).

As to `CCOC(=O)c1ccc(NC(=O)c2c(NCc3cccc(OC)c3OC)sc3c2CCC3)cc1`, the survival was 77%.

Regarding `O=C(NCCN1CCCCC1)c1ccc(Cn2c(SCc3cccc(F)c3)nc3cccnc32)cc1`, the survival is 103%.

For `Cc1cccc(NC(=O)CSc2nnc(N)s2)c1`, the survival was 149%.

In the case of `O=S1(=O)c2ccccc2N(Cc2ccccc2F)c2ccccc21`, the survival was 92%.

As to `CC(=O)N1c2c(cc(Br)cc2S(=O)(=O)NCc2ccccc2Cl)CC1C` (configuration not stated), the survival is 46% (active).

As to `CS(=O)(=O)c1ccc2nc(NC(=O)CN3C(=O)c4ccccc4C3=O)sc2c1`, the survival is 85%.

As for `COc1cccc(OCCn2c(-c3ccc(Br)cc3)nc3ccccc3c2=O)c1`, the survival is 82%.

In the case of `COc1ccc(-c2noc(CNC(=O)c3ccccc3Br)n2)cc1`, the survival is 51%.

In the case of `COc1ccc(-c2nnc(SCCOc3ccccc3C)o2)cc1OC`, the survival is 64%.

For the compound `CC(C)Sc1ncc(Cl)c(C(=O)Nc2nnc(C(C)C)s2)n1`, the survival was 69%.

Regarding `CC(=O)c1cccc(NC(=O)c2cc(-c3ccc4c(c3)OCCO4)on2)c1`, the survival was 45% (active).

As for `COc1cc(NC(=O)CCN2CCN(c3ccccc3)CC2)cc(OC)c1`, the survival was 150%.

`COC(=O)c1ccc([C@H]2Nc3ccc(S(=O)(=O)Nc4ccc(F)cc4)cc3[C@H]3C=CC[C@H]32)cc1`: the survival was 53% (active).

For `Cc1cccc(Cc2c(C)nc3nc(SCc4ccccc4C)nn3c2C)c1`, the survival was 95%.

For `CCc1ccc(NC(=O)CN(c2ccc(C)cc2)S(=O)(=O)c2c(C)nn(C)c2C)cc1`, the survival was 56%.

With `Cc1nc(C)c(-c2csc(NCc3ccccc3)n2)s1`, the survival was 65% (active).

Consider `CCOC(=O)c1ccc2c(c1)sc1nc(-c3ccc(OCC)cc3)cn12`, for which the survival was 44% (active).

`COc1ccc(N2CCOCC2)cc1`: the survival was 89%.

Take `O=C(Nc1ccccc1)C(Cc1ccccc1)N1Cc2ccccc2C1=O` (configuration not stated): the survival was 77%.

In the case of `CCOC(=O)Cn1c(=N)n(CCOc2ccc(OC)cc2)c2ccccc21`, the survival is 43% (active).

As to `COc1ccc(C(=O)NCc2ccc3c(c2)CCN3C(=O)c2cccc(C)c2)cc1OC`, the survival was 119%.

`CCN(c1ccc(C)cc1C)S(=O)(=O)c1nnc(NC(=O)CC(C)C)s1`: the survival is 75%.

`CC(C)Cn1c(/C=C/c2ccc(F)cc2)nc2ccccc21`: the survival is -4% (active).

Take `O=C(O)c1cccc(N=C2NC(=O)C(CO)(CO)S2)c1`: the survival was 89%.

`COCCn1c(CCC(=O)Nc2ccc(C)c(Cl)c2)nc2cccnc21`: the survival is 84%.

Turning to `CCc1ccc(C(=O)c2cn(CC(=O)Nc3ccc4c(c3)OCCO4)c3ccc(CC)cc3c2=O)cc1`, the survival is 72%.

As to `CCOCCCn1c(SCC(=O)Nc2ccc(OC)cc2OC)nc2ccccc2c1=O`, the survival was 89%.

`O=S(=O)(NCc1csc(-c2ccccc2)n1)c1ccccc1`: the survival was 70%.

As for `O=C(NCc1ccccc1)C(=O)NCC(c1cccs1)S(=O)(=O)c1ccccc1` (configuration not stated), the survival is 52% (active).

Turning to `COC(=O)c1ccccc1NC(=O)Cn1c(=O)n(-c2ccc(Cl)cc2)c(=O)c2c(C)c(C)sc21`, the survival is 86%.
